Inconclusive results are not listed. Calls of active or inactive are those of the source. Unless noted, calls follow the shape of the dose curve; as a rule, active = well fitted inhibition curve with a large enough effect; inconclusive = small, poorly fitted or top-dose-only effect; inactive = flat fitted curve, though single readings scatter.

The source of these data is PubChem BioAssay (NCATS).

Assay [1] can be described thus: qHTS drug screen for cell cycle checkpoint inhibitors in PARPi-resistant BRCA-mutant ovarian cancer cell lines. (AID 1963452; calls by dose curve). Particulars: PEO1/OlaR viability, CellTiter-Glo luminescence, 96 h, stronger effect = lower value. The gist of the method:
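PEO1, PEO4 and PEO1/OlaR ovarian cancer cells, 600 per well, exposed 96 h at 37C to a dilution series. Viability read by CellTiter-Glo luminescence, normalized to DMSO and empty wells; activity summarized as Z-AUC.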
In general terms: Quantitative high-throughput screening tests each substance at several concentrations.

Assay [2] in a line: qHTS for identification of novel therapeutic agents for treatment of microphthalmiaassociated transcription factor (MiT) renal cell carcinoma (RCC) (AID 1963991). The settings on record: CellTiter-Glo, 48 h, stronger effect = lower value. A digest of the protocol: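 Viability of three TFE3-fusion renal carcinoma lines measured by CellTiter-Glo after 48 h treatment with each of 1912 compounds at 11 concentrations. Responses scaled between DMSO (100%) and empty wells (0%) before curve fitting.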

Assay [3] is described as follows: qHTS profiling for inhibitors of Plasmodium falciparum proliferation (AID 504749). Also: nearly all actives have a fitted effect of over 60% in size. Also: potency is read from the fitted curve at half-maximal effect.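 As to activity, negative = inhibition: 0% = DMSO vehicle and full inhibition = artemisinin control.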 The settings on record: P. falciparum in erythrocytes, SYBR Green DNA, 72 h. A digest of the protocol:
(§1)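 SYBR Green fluorescence of parasite DNA, read after lysis and overnight dark incubation, measured growth over 72 h in erythrocyte culture at 0.3% parasitemia and 2.5% hematocrit. Data normalised to DMSO and 0.29 uM artemisinin, with plate-drift correction.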

For another assay, the system named is 3D7. Described as above. Particulars: P. falciparum in erythrocytes, SYBR Green DNA, 72 h; series mostly up to 28.7 µM. A digest of the protocol: as §1
The subject of a further assay is 7G8. The description is as above. Particulars: P. falciparum in erythrocytes, SYBR Green DNA, 72 h; series mostly up to 28.7 µM. The gist of the method: as §1
The test system of a further assay is AA1029. The description is as above. Particulars: P. falciparum in erythrocytes, SYBR Green DNA, 72 h; series mostly up to 28.7 µM. A digest of the protocol:
as §1

The subject of the next assay is AS120. The assay is described as above. The settings on record: P. falciparum in erythrocytes, SYBR Green DNA, 72 h; series mostly up to 28.7 µM. The gist of the method: as §1
In a further assay the test system is ATS189. The assay is described as above. Particulars: P. falciparum in erythrocytes, SYBR Green DNA, 72 h; series mostly up to 28.7 µM. A digest of the protocol: as §1
Where [4] appears, read: measured here: PEO1 parental Z-AUC.
Where [5] appears, read: TFE3-RCC UOK109 viability, measured here: UOK109 Z-AUC.
Setting [6] is: TFE3-RCC viability, measured here: UOK124 Z-AUC.
Where [7] appears, read: TFE3-RCC viability, measured here: UOK145 Z-AUC.
Setting [8] is: at 28.7 µM (top of the series), parasite line A.
[9] abbreviates: at 28.7 µM (top of the series), parasite line B.

Turning to `COc1ccccc1OCC(O)CN1CCN(CC(=O)Nc2c(C)cccc2C)CC1` (stereo not drawn), the values for the Z-AUC in assay [1], in assay [1] (setting [4]) and in assay [1] (measured here: PEO4 Z-AUC) were -0.161 (inactive), 0.571 and 0.54, respectively. The z-score in assay [2] (setting [5]) was 0.18; in assay [2] (setting [6]), 0.373; in assay [2] (setting [7]), -0.0249. Moreover, the activity, negative = inhibition is 2.52% (inactive) in assay [3] (setting [8]) and -6.5% (inactive) in assay [3] (setting [9]). For the same molecule, the Potency result in the assay on 3D7, in the assay on 7G8, with AA1029, with AS120 and in the assay with ATS189 was “inactive” in each case.

Regarding `Clc1ccc2nsnc2c1NC1=NCCN1`, the Z-AUC is 1.68 (inactive) in assay [1], 1.11 in assay [1] (setting [4]) and 1.24 in assay [1] (measured here: PEO4 Z-AUC). Also, the activity, negative = inhibition was 6.78% (inactive) in assay [3] (setting [8]) and -11.1% (inactive) in assay [3] (setting [9]). The Potency entry with 3D7, with 7G8, in the assay with AA1029, in the assay on AS120 and with ATS189 was “inactive” each time.

On to `Cc1ccc(C(=O)Nc2ccc(S(=O)(=O)O)c3cc(S(=O)(=O)O)cc(S(=O)(=O)O)c23)cc1NC(=O)c1cccc(NC(=O)Nc2cccc(C(=O)Nc3cc(C(=O)Nc4ccc(S(=O)(=O)O)c5cc(S(=O)(=O)O)cc(S(=O)(=O)O)c45)ccc3C)c2)c1`, for which the results for the Z-AUC in assay [1], in assay [1] (setting [4]) and in assay [1] (measured here: PEO4 Z-AUC) were 0.147 (inactive), 0.903 and 0.677, respectively. Also, the z-score in assay [2] (setting [5]) is 0.0489; in assay [2] (setting [6]), -1.39; in assay [2] (setting [7]), -0.47. Moreover, the Potency entry in the assay on 3D7, in the assay with 7G8 and with ATS189 was “inactive” throughout.

Consider `NC12CC3CC(CC(C3)C1)C2`, for which the figures for the Z-AUC in assay [1], in assay [1] (setting [4]) and in assay [1] (measured here: PEO4 Z-AUC) were 0.0042 (inactive), 0.0418 and 0.463, respectively. The activity, negative = inhibition is 8.47% (inactive) in assay [3] (setting [8]) and 14.2% (inactive) in assay [3] (setting [9]). Further, the Potency result in the assay with 3D7, in the assay on AA1029, in the assay with AS120 and in the assay on ATS189 was “inactive” in each case.

As to `Cn1cnc2c1c(=O)[nH]c(=O)n2C`, the values for the Z-AUC in assay [1], in assay [1] (setting [4]) and in assay [1] (measured here: PEO4 Z-AUC) were -0.393 (inactive), -0.653 and -0.709, respectively. In addition, the values for the activity, negative = inhibition in assay [3] (setting [8]) and in assay [3] (setting [9]) were 1.87% (inactive) and -0.248% (inactive), respectively. In addition, the Potency entry with 3D7, with 7G8, in the assay with AA1029, in the assay with AS120 and in the assay with ATS189 was “inactive” each time.

Turning to `Cc1cc(C(C)(C)C)cc(C)c1CC1=NCCN1`, the figures for the Z-AUC in assay [1], in assay [1] (setting [4]) and in assay [1] (measured here: PEO4 Z-AUC) were 0.735 (inactive), 0.684 and 0.966, respectively. Besides, the activity, negative = inhibition is -3.52% (inactive) in assay [3] (at 12.8 µM (top of the series), parasite line A) and -6.56% (inactive) in assay [3] (at 12.8 µM (top of the series), parasite line B). Besides, the Potency entry in the assay on 3D7, in the assay on 7G8, in the assay with AA1029, in the assay on AS120 and with ATS189 was “inactive” throughout.

Take `CC(COc1ccccc1)N(CCCl)Cc1ccccc1` (stereo not drawn): the Z-AUC is 1.41 (inactive) in assay [1], 1.02 in assay [1] (setting [4]) and 1.15 in assay [1] (measured here: PEO4 Z-AUC). The activity, negative = inhibition in assay [3] (setting [8]) was 7.32% (inactive); in assay [3] (setting [9]), 2.35% (inactive). The Potency result in the assay on 3D7 is “inactive”. Also, the Potency in the assay on 7G8 is 12.6 µM (active).

As for `OCCN1CCN(CCCN2c3ccccc3Sc3ccc(C(F)(F)F)cc32)CC1`, the Z-AUC in assay [1] is 0.453 (inactive); in assay [1] (setting [4]), 0.459; in assay [1] (measured here: PEO4 Z-AUC), 0.195. Moreover, the Potency in assay [3] (parasite line A) is 7.08 µM (active); in assay [3] (parasite line B) it was 10 µM (active); with 3D7, 7.08 µM (active); with 7G8, 3.16 µM (active); in the assay with AA1029 it was 12.6 µM (active); with AS120, 10 µM (active). Moreover, in the assay on ATS189, the Potency is 8.91 µM (active).

In the case of `CCCNCC(O)COc1ccccc1C(=O)CCc1ccccc1` (stereo not drawn), the Z-AUC is 0.52 (inactive) in assay [1], 0.498 in assay [1] (setting [4]) and 0.0881 in assay [1] (measured here: PEO4 Z-AUC). Moreover, the Potency is 1 µM (active) in assay [3] (parasite line A); 0.355 µM (active) in assay [3] (parasite line B); 2 µM (active) with 3D7; 0.251 µM (active) with 7G8; 0.631 µM (active) with AA1029; 0.316 µM (active) in the assay with AS120. In addition, in the assay with ATS189, the Potency is 0.891 µM (active).
